Test results: publication PMC5540273 (PLoS ONE, 2017)

How the values were obtained:
Settings in all cases: concentration: 1 μM, replicates: in singlicate; n = 1
CDK4-cyclinD1 = test system: CDK4-cyclinD1
CDK4-cyclinD3 = test system: CDK4-cyclinD3
CDK4 = test system: CDK4
CDK5 = test system: CDK5
CDK7 = test system: CDK7
CDK8 = test system: CDK8
CDK9 = test system: CDK9
CDKL1 = test system: CDKL1
CDKL2 = test system: CDKL2
CDKL3 = test system: CDKL3
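Note: KINOMEscan kinase panel screen.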

Compound | %Inh (CDK4-cyclinD1) | %Inh (CDK4-cyclinD3) | %Inh (CDK4) | %Inh (CDK5) | %Inh (CDK7) | %Inh (CDK8) | %Inh (CDK9) | %Inh (CDKL1) | %Inh (CDKL2) | %Inh (CDKL3)
O=C(Nc1n[nH]c2cc(-c3ccsc3)ccc12)C1CC1 [SB-732932] | 14% | 0% | 86% | 14% | 21% | 0% | 17% | 10% | 94.7% | 36%
COc1cccc(CNC(=O)NC2CCN(c3ccnc(Nc4ccc(F)cc4)n3)C2)c1 (stereo not shown) [GSK1379723] | 0% | 15% | 0% | 0% | 0% | 0% | 0% | 0% | 39% | 0%
Nc1cccc(-c2ccc3c(N)n[nH]c3c2)n1 [GSK2192730] | 0% | 0% | 0% | 0% | 92.8% | 0% | 16% | 0% | 13% | 0%
c1ccc(-c2ccnc3[nH]ccc23)cc1 [SB-693578] | 0% | 19% | 22% | 0% | 6% | 35% | 0% | 2% | 12% | 0%
COc1ccc(Nc2nccc(NCCNC(=O)Nc3cc(C)ccc3C)n2)cc1 [GSK1379899] | 0% | 0% | 3% | 0% | 0% | 13% | 0% | 0% | 21% | 0%
Cc1ccc(NC(=O)Nc2ccc(Cl)c(C(F)(F)F)c2)cc1-c1ccc(C(=O)Nc2ccncc2)cc1 [GSK1398470] | 0% | 0% | 0% | 0% | 0% | 36% | 0% | 86% | 34% | 0%
Cc1nccc(-c2c(-c3ccc(F)cc3)ncn2CCCN2CCOCC2)n1.Cl [SB-282975] | 14% | 33% | 18% | 3% | 27% | 39% | 100% | 34% | 20% | 12%
Cc1cnc(N)c(/C=C/c2cncc(C(=O)NCCc3ccc(Cl)cc3Cl)c2)c1.Cl [GSK190937] | 0% | 0% | 16% | 0% | 0% | 88% | 0% | 0% | 15% | 0%
Cc1ccc(NC(=O)Nc2ccccc2)cc1-c1ccc(C(=O)Nc2ccncc2)cc1 [GSK1398471] | 0% | 0% | 0% | 0% | 0% | 0% | 0% | 0% | 23% | 1%
COC(=O)C(NC(=O)NC1CCN(c2ccnc(Nc3ccc(F)cc3)n2)C1)c1ccccc1 (stereo not shown) [GSK1379712] | 20% | 4% | 29% | 1% | 14% | 58% | 18% | 0% | 10% | 0%
O=C(Nc1n[nH]c2nc(-c3ccco3)c(Br)cc12)C1CCN(Cc2ccccc2)C1.O=C(O)[C@H](O)[C@@H](O)C(=O)O (stereo not shown) [SB-742034] | 0% | 0% | 14% | 8% | 81% | 0% | 0% | 51% | 69% | 0%
CC(C)c1cc(-c2ccc3c(N)n[nH]c3c2)nc(N)n1 [GSK2250882] | 0% | 0% | 0% | 0% | 0% | 20% | 0% | 23% | 20% | 0%
COc1ccc(Nc2nccc(N3CCC(NC(=O)C(C)c4ccc(Cl)cc4)C3)n2)cc1 (stereo not shown) [GSK1379735] | 0% | 0% | 23% | 0% | 0% | 35% | 0% | 100% | 29% | 0%
CC(=O)c1c(C)c2cnc(Nc3ccn(C)n3)nc2n(C2CCCC2)c1=O | 99.6% | 98.4% | 19% | 0% | 0% | 0% | 18% | 0% | 0% | 0%
O=C1NC(=O)C(c2ccc(Cl)cc2)=C1Nc1ccc(O)cc1 [SB-340867] | 0% | 0% | 0% | 0% | 0% | 11% | 0% | 12% | 41% | 0%
CCn1c(-c2ccccc2)nc2cnccc21 [SB-733416] | 0% | 6% | 3% | 0% | 0% | 0% | 0% | 0% | 9% | 0%
Cc1ccc(NC(=O)c2ccc(Cl)cc2)cc1-c1ccc(C(=O)Nc2ccncc2)cc1 [GSK1398467] | 0% | 0% | 0% | 0% | 0% | 0% | 0% | 13% | 20% | 0%

Compound | %Inh (CDK4-cyclinD1) | %Inh (CDK4-cyclinD3) | %Inh (CDK4) | %Inh (CDK5) | %Inh (CDK7) | %Inh (CDK8) | %Inh (CDK9) | %Inh (CDKL1) | %Inh (CDKL2) | %Inh (CDKL3)
COc1ccc(Nc2nccc(-c3ccc(NC(=O)c4cc5cc(F)ccc5[nH]4)cc3)n2)cc1 [GSK1229496] | 0% | 0% | 39% | 0% | 0% | 20% | 0% | 0% | 0% | 0%
COC(=O)C(Cc1ccccc1)NC(=O)NC1CCN(c2ccnc(Nc3ccc(F)cc3)n2)C1 (stereo not shown) [GSK1379714] | 29% | 0% | 5% | 0% | 0% | 48% | 0% | 8% | 9% | 0%
O=C(Nc1n[nH]c2nc(-c3cccs3)c(Br)cc12)C1CC1 [SB-735297] | 0% | 0% | 0% | 0% | 16% | 0% | 0% | 34% | 96.4% | 0%
CN1c2ccc(-c3ccc(C(N)=O)cc3)cc2-c2[nH]ncc2S1(=O)=O | 27% | 0% | 0% | 0% | 0% | 28% | 0% | 22% | 31% | 0%
COc1ccc2cc(-c3nc(-c4ccccc4C(C)C)[nH]c3-c3ccncc3)ccc2c1 [SB-660566] | 0% | 19% | 9% | 0% | 0% | 0% | 0% | 0% | 9% | 0%
Fc1ccc(-c2nn3cccc(F)c3c2-c2ccncc2)cc1 [GW475620] | 1% | 0% | 24% | 17% | 0% | 15% | 0% | 0% | 14% | 0%
COc1ccc(CSc2nnc(-c3ccc4nccn4c3)o2)cc1C(F)(F)F | 7% | 13% | 0% | 10% | 13% | 21% | 0% | 21% | 7% | 18%
NS(=O)(=O)c1cccc(N/C=C2\C(=O)Nc3ccc(S(=O)(=O)Cc4c(Cl)cccc4Cl)cc32)c1 [GSK398099] | 0% | 18% | 0% | 0% | 0% | 0% | 0% | 100% | 37% | 0%
CNCc1ccc2nc(NC(=O)c3ccc(C(C)(C)C)cc3)cn2c1 | 14% | 0% | 3% | 0% | 8% | 1% | 3% | 0% | 0% | 0%
Cc1ccc(NC(=O)Nc2ccc(Cl)cc2)cc1-c1ccc(C(=O)Nc2ccncc2)cc1 [GSK1398472] | 0% | 10% | 2% | 0% | 0% | 8% | 0% | 3% | 19% | 1%
Cc1c(Cn2c3ccccc3n3c(=O)cc(N4CCOCC4)nc23)cccc1C(F)(F)F [GSK2306394] | 0% | 0% | 0% | 0% | 0% | 0% | 100% | 0% | 16% | 0%
CNC(=O)c1ccc(C)c(-n2c(C)cc(OCc3ccc(F)cc3F)c(Br)c2=O)c1 | 0% | 0% | 0% | 0% | 4% | 4% | 0% | 91.9% | 3% | 25%
CC(=O)c1cccc(NC(=O)NC2CCN(c3ccnc(Nc4ccc(F)cc4)n3)C2)c1 (stereo not shown) [GSK1379710] | 0% | 0% | 38% | 0% | 7% | 76% | 17% | 27% | 59% | 0%
CS(=O)(=O)CCNCc1nc(-c2ccc3ncnc(Nc4ccc(OCc5ccccc5)c(Cl)c4)c3c2)cs1.Cl [GW582764] | 45% | 0% | 38% | 0% | 0% | 47% | 0% | 9% | 18% | 0%
COc1ccc(-c2coc3ccc(-c4nnc(C)o4)cc23)cc1 | 0% | 0% | 0% | 0% | 0% | 0% | 0% | 24% | 0% | 0%
Fc1ccc(-c2nc3n(c2-c2ccncc2)CCS3)cc1 [GI98581] | 0% | 0% | 31% | 6% | 0% | 19% | 0% | 2% | 4% | 0%
CC(C)c1ccc(O)cc1Nc1ccnc2ccc(C(F)(F)F)cc12 [GW482059] | 85% | 0% | 0% | 0% | 0% | 25% | 0% | 0% | 5% | 0%
